Hits are enriched below; roughly 4.3% of the tested compounds scored in any of these assays.
HGIII-sPLA2 inh = human group III sPLA2 inhibitors, primary screen, biochemical, QFRET, BODIPY PC-A2 liposome substrate | Group 3 secretory phospholipase A2 (Homo sapiens), Q9NZ20 | QFRET BODIPY PC-A2 liposome hydrolysis, fluorescence | inhibition, % at 12.2 µM | 370,000 tested, 0.56% active | AID 743126, 2013;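 active means inhibition above mean plus 3 SD of compounds lying within the high and low control bounds, cut at about 19% in these data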;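 further: 0% = median of test compound wells and 100% = no enzyme DMSO wells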
Target sequence (Q9NZ20 whole entry, looked up): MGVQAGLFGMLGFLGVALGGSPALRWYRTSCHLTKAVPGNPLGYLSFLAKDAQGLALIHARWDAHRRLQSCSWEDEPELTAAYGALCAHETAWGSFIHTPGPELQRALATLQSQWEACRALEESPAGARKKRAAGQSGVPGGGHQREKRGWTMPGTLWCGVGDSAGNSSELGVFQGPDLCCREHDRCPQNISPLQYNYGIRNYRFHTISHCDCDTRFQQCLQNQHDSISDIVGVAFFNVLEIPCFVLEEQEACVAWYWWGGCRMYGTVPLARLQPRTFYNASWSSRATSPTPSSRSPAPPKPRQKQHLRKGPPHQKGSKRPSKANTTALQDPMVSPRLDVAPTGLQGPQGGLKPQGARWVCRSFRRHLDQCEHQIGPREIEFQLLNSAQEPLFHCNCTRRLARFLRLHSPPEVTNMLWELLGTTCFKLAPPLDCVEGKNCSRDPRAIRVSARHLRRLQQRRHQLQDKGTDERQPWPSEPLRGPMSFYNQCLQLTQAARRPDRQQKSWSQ
ADAM17 inh = ADAM17 inhibitors, primary screen, biochemical, QFRET; Disintegrin and metalloproteinase domain-containing protein 17 (Homo sapiens), P78536; recombinant ADAM17, EDANS/DABCYL FRET peptide cleavage; inhibition, % at 6.95 µM; 370,000 tested, 0.83% active;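 active means inhibition above the mean of compounds lying between control limits plus 3 SD, set per campaign, cut at about 8.5% in these data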;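 further: 0% = DMSO-only wells as the low control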
NR3A LBD binder = binders of NR3A ligand-binding domain, primary screen, biophysical, differential scanning fluorimetry, uHTS; NR3A LBD differential scanning fluorimetry, Tm shift; 0% = protein alone, 100% = glycine-bound protein; AID 1259313, 2017; Tm shift relative to glycine control, % at 25 µM; 340,000 tested, 2.5% active; Glutamate receptor ionotropic, NMDA 3A (GRIN3A) ligand-binding domain;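 active means melting temperature shift of at least 10% of the positive control shift, at one fixed dose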
ADAM10 inh = human ADAM10 inhibitors, primary screen, biochemical, QFRET, HTS | recombinant ADAM10, EDANS/DABCYL FRET peptide cleavage, 3 h | inhibition, % at 7 µM | 370,000 tested, 0.62% active | AID 720582, 2013;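 active means inhibition above a per-campaign cutoff equal to the mean of compounds falling between control-based bounds plus 3 SD, cut at about 20% in these data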;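 further: 0% = DMSO wells while the 100% control is not disclosed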
FAS TE block = FAS thioesterase domain inhibitors, primary screen, biochemical, fluorescence intensity, uHTS; AID 602261, 2012; 360,000 tested, 0.67% active; recombinant FAS-TE, OMFH fluorogenic substrate, fluorescence endpoint; inhibition, % at 15 µM;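 active means compounds whose normalised, plate-corrected inhibition of enzyme fluorescence in the single-dose primary screen is 50% or more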;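 further: 0% = DMSO with enzyme and 100% = substrate without enzyme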
The depositor's hits bear a star; i = inactive; nt = not tested or not shown.

SMILES	HGIII-sPLA2 inh	ADAM17 inh	NR3A LBD binder	ADAM10 inh	FAS TE block
CC(=O)O[C@]1(C(C)=O)CC[C@H]2[C@@H]3C[C@H](C)C4=CC(=O)CC[C@]4(C)[C@H]3CC[C@@]21C	-9.9	6.8	0.6	15.6	20.6
O=C(NN=Cc1c[nH]c2ccccc12)NN=Cc1c[nH]c2ccccc12	-13.9	-0.3	nt	-8.6	1.6
COc1ccc(C(C(=O)N(C)C2CCCC2)N(Cc2ccc(F)cc2)C(=O)c2cc(C)on2)cc1OC (configuration not stated)	-5.7	4.2	nt	4.7	nt
COc1cccc(/C=N/NC(=O)c2[nH]nc3c2CCc2ccccc2-3)c1	7.2	2.6	25.7*	-7.1	16.0
COc1cnn(-c2ccc(Br)cc2)c(=O)c1SCc1ccccc1	-0.8	1.4	15.4*	-0.8	4.2
COc1ccc(CCNC(=O)Nc2ccc3c(c2)OCO3)cc1OC	-4.3	-4.4	0.7	7.5	-2.4
CC(=O)c1cc(-c2ccc(Cl)c(C(F)(F)F)c2)c(=O)n2c1CCC2	6.4	-13.4	nt	-47.8	nt
O=C(Nc1cc(Cl)ccc1N1CCOCC1)c1ccc(N2CCCCC2)c([N+](=O)[O-])c1	-3.9	0.3	0.9	0.4	20.0
CCCCCCCCN1C(=O)[C@@H](CC(=O)N2CCC(c3ccccc3)CC2)C[C@@]2(C(=O)OC)C1=C[C@H](C(C)C)O[C@@H]2C1CC1	3.3	-2.1	nt	2.4	nt
CCOC(=O)C1=CCN(S(=O)(=O)c2ccccc2F)C1c1cccc(C)c1 (configuration not stated)	-2.7	-1.0	nt	-1.0	17.6
CC12CN3CC(C)(CN(C1)C3c1ccc3c(c1)OCO3)C2O (configuration not stated)	12.9	-5.7	0.5	1.1	-5.4
O=C(Nc1cccc(C(F)(F)F)c1)C(Sc1ncnc2ccccc12)c1ccccc1 (configuration not stated)	0.2	1.3	17.5*	0.1	27.7
CC(OC(=O)c1c2c(nc3ccccc13)/C(=C\c1ccc3c(c1)OCO3)CCC2)C(=O)Nc1ccc(S(N)(=O)=O)cc1 (configuration not stated)	nt	nt	21.9*	nt	-97.5
O=C(O)CN1C(=O)/C(=C\c2cccc(OCc3ccccc3F)c2)SC1=S	-33.4	-1.7	30.8*	7.0	-4.9
C/C(=N\NC(=O)c1cc2ccccc2cc1O)c1ccccn1	12.5	-3.2	-7.6	4.4	3.8
COc1ccc(NC(=O)Cn2nnc(-c3ccccc3NS(=O)(=O)c3ccccc3)n2)cc1	nt	nt	17.4*	nt	20.8
O=C(N/N=C/c1c[nH]c2ccc(Br)cc12)C1CC1	-19.3	0.9	10.4*	2.8	-3.6
COc1ccc(CN2C3=NC(c4ccccc4)CC(=O)N3/C(=C\c3ccccc3)C2c2ccccc2)c(OC)c1 (configuration not stated)	-8.0	2.3	nt	5.8	nt
CN(CC#CC1=CCCCC1)/C(N)=N/C(=O)OCc1ccccc1	-5.3	7.5	nt	7.7	nt
Cc1ccc(C(=O)NCCc2c[nH]c3ccccc23)s1	-39.4	-0.8	27.1*	0.0	-2.0
COC(=O)[C@]12C[C@H](CC(=O)NCc3cccs3)C(=O)N(Cc3ccco3)C1=C[C@H](C(C)(C)C)O[C@@H]2C	-8.8	0.2	nt	-3.8	nt
O=C(NCc1ccccc1)c1cc(C2CCCCN2C(=O)CCc2ccccc2)on1 (configuration not stated)	-9.2	-1.4	nt	-1.2	5.6
O=C(Nc1nc2ccc(Cl)cc2s1)c1ccc(N2CCCCC2)c([N+](=O)[O-])c1	13.9	-8.1	15.0*	-7.2	-4.2
COc1ccc(OC)c(NC(=O)c2ccc(OCC(=O)N3CCOCC3)c(OC)c2)c1	-7.2	-3.0	22.2*	1.4	-2.8
O=C1ON=C(c2ccccc2)/C1=C/c1ccc(O)c(O)c1	7.9	-6.3	16.4*	3.5	-1.3
SMILES	HGIII-sPLA2 inh	ADAM17 inh	NR3A LBD binder	ADAM10 inh	FAS TE block
C=CCN1C(=O)[C@H](CC(=O)NCc2cccs2)[C@@]2(C(=O)OCC)CCCC=C12	-0.5	-5.4	nt	-0.3	nt
COC(=O)c1nn(-c2ccccc2)c(Cl)c1/C=N/OCc1ccc(Cl)cc1Cl	2.2	-4.6	12.4*	-3.4	23.8
CC(=O)c1cccc(NS(=O)(=O)c2ccc(N/C=C\C(=O)c3ccc(F)cc3)cc2)c1	-46.3	-1.0	1.1	-9.4	9.1
CCC(=O)c1ccc(OCC(O)CN(CCc2ccccc2)Cc2ccccc2)cc1 (configuration not stated)	-33.4	9.3*	-8.3	17.6	31.5
CCOC(=O)C1=NOC(CNC(=O)c2c(-c3ccccc3Cl)noc2C)C1 (configuration not stated)	-4.4	-2.8	13.6*	1.2	-0.5
COC(=O)[C@]12C[C@H](CC(=O)NCC34CC5CC(CC(C5)C3)C4)C(=O)N(Cc3cccc4ccccc34)C1=C[C@H](C(C)(C)C)O[C@@H]2C	-5.0	-1.5	nt	2.2	nt
CCOC(=O)c1nc(Nc2cc(Cl)ccc2OC)c2ccccc2n1	2.8	-0.9	10.0*	8.8	14.2
COc1cccc(N2CCN(CC(=O)NCc3ccc(Cl)cc3)CC2)c1	5.3	1.2	nt	6.4	nt
O=C(CSc1nc2ccccc2[nH]1)c1c[nH]c2ccccc12	-19.5	-6.8	14.4*	4.1	-4.9
CCC(Oc1ccccc1)C(=O)Nc1ccccc1C(=O)N1CCCCC1 (configuration not stated)	7.7	-0.5	9.6	-2.2	-0.1
O=C(COc1cccc(OC(F)F)c1)Nc1ccc(SC(F)F)cc1	-16.0	6.3	-0.2	13.7	28.6
Cc1nc(-c2ccccc2)nc2sc(C(=O)c3ccc(F)cc3)c(N)c12	14.0	-3.8	15.2*	1.0	19.4
CCOc1ccc(C(=O)/C=C/c2cn(CN3CCN(C)CC3)c3ccccc23)cc1	-34.0	-29.2	32.1*	-52.9	-0.4
O=C(NCCc1c[nH]c2ccccc12)c1ccccc1	-36.3	-0.9	12.6*	-8.0	-1.8
CCC(=O)Nc1ccc2oc(-c3cccnc3)nc2c1	4.9	-189.1	-0.1	i	-5.6
CCS(=O)(=O)Nc1ccc2c(c1)C(=O)N(C)[C@@H]1CC[C@H](CC(=O)NCCCN3CCOCC3)O[C@H]1CO2	8.8	1.6	nt	4.5	nt
CCc1ccccc1-c1cc(C(C)=O)c2n(c1=O)CCC2	8.0	-6.5	nt	-1.5	nt
CN(C)S(=O)(=O)c1cccc(NC(=S)Nc2cc(Cl)cc(Cl)c2)c1	4.0	-5.0	11.3*	4.2	25.7
COc1ccc(CC(=O)NNC(=O)COc2ccc(F)cc2)cc1S(=O)(=O)N1CCOCC1	6.8	-4.5	-3.8	-16.2	-7.8
O=C(N/N=C/c1cccc(C(F)(F)F)c1)c1ccc(O)cc1	-2.6	-3.5	6.8	-3.3	-0.1
Cc1csc(NC(=O)c2cc3c(s2)CCCC3)n1	1.7	2.4	2.1	9.3	-0.2
COc1ccc(CNC(=O)Cn2nc(C(F)(F)F)c(Br)c2C)cc1	0.4	2.3	-3.3	2.8	4.1
CC(C)=CCC/C(C)=C/Cc1c(O)ccc(C(=O)/C=C/c2ccc(O)cc2)c1O	-43.9	4.6	29.0*	5.9	19.1
O=C(Nc1ncc(S(=O)(=O)c2ccc([N+](=O)[O-])cc2)s1)c1cccnc1	-13.9	1.2	0.0	4.3	38.8

Compound activity as filed in PubChem.
